# Compound activity deposited in PubChem BioAssay by National Center for Advancing Translational Sciences (NCATS).
# DT40 TDP1 CPT: growth inhibition of DT40 Tdp1-/-;hTDP1 cells with camptothecin (screen for TDP1 inhibitors) | Potency, µM (titrated, usually from 46.2 µM), for inactives: top-dose activity change, negative = growth inhibition, usual class: inhibitors | chicken DT40 Tdp1-/-;hTDP1 cells + 20 nM CPT, ATP luminescence, 48 h | AID 686979 | hit rate 12% among 420,000; also: potency is read from the fitted curve at half-maximal effect; nearly all actives have a fitted effect of over 55% in size
#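 Chicken DT40 Tdp1-/- cells complemented with human TDP1, 400 cells/well, exposed to compounds plus 20 nM camptothecin for at least 48 h at 37 C; viability read as ATP content by CellTiter-Glo luminescence.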
# TDP1 cell noCPT: qHTS for Inhibitors of human tyrosyl-DNA phosphodiesterase 1 (TDP1): qHTS in cells in absence of CPT; AID 686978, 2013; Potency, µM (top dose mostly 46.2 µM), for the others: at the highest dose activity change, negative = growth inhibition, actives largely listed as inhibitors; DT40 Tdp1-/- hTDP1 cells, no CPT, ATP luminescence, 48 h; hit rate 15% among 420,000; also: potency is read from the fitted curve at half-maximal effect; nearly all actives have a fitted effect of over 55% in size
#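 Luminescent ATP content (CellTiter-Glo) served as the growth readout. Knockout chicken DT40 cells expressing human TDP1 were exposed to compounds without camptothecin for a minimum 48 hr at 37 °C.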
# HT1080 IDH1KD tx: kills HT-1080 cells with IDH1 knockdown; HT-1080 IDH1 knockdown viability, ATP luminescence, 48 h; Potency, µM (series often up to 46.1 µM), for the others: top-dose activity, negative = toxicity, usual class: cytotoxic; hit rate 2% among 360,000; AID 686971;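 also: potency is read from the fitted curve at half-maximal effect; 0% = DMSO wells and -100% = cell-free medium wells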
#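 % activity derives from luminescence (CellTiter-Glo), normalised to DMSO and no-cell wells. HT-1080-IDH1KD cells, 750/well, had 48 h compound exposure at 37 °C.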
# HT1080-NT tox: kills 2HG-producing HT-1080-NT fibrosarcoma cells; HT-1080-NT fibrosarcoma viability, CellTiter-Glo ATP luminescence, 48 h; Potency, µM (highest dose often 46.1 µM), for inactives: at the top dose activity, negative = less viability, hits mostly cytotoxic; hit rate 1.6% among 360,000;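 also: NT is the 2HG producing partner of a matched IDH1 knockdown line; potency is read from the fitted curve at half-maximal effect; 0% = DMSO-treated cells and -100% = media-only wells without cells; nearly all actives have a fitted effect of over 55% in size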
#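 Toxicity toward the 2HG-producing NT line was scored as %Activity, normalised to DMSO and no-cell wells, from CellTiter-Glo luminescence after 48 hours' treatment.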
# IL1B secr inh: inflammasome signaling inhibition, IL-1 beta readout. AID 743279. THP-1 LPS/ATP IL-1B secretion, AlphaLISA, 16 h; active compounds read low. activity change, % at 57.5 µM. hit rate 4.7% among 360,000; in the data active = activity change below about -50%; inconclusive = mostly about -30% to -49%
#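 THP-1 cells pretreated 1 hr with compounds (up to 57.5 uM final), then stimulated with LPS (250 ng/mL final) plus ATP (1.25 mM final); secreted IL-1B measured by AlphaLISA after 16 hr, decreased signal indicating inhibition.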
# An asterisk follows results filed as active; ? = inconclusive; . = no result given; [ ] = another dose, or the depositor's remark. An excerpt weighted towards active compounds, which were near 19% of everything screened. Unless noted, calls follow the shape of the dose curve; as a rule, active = well fitted curve in the direction sought with a large enough effect; inconclusive = small, poorly fitted or top-dose-only effect, or another doubt; inactive = no such curve, though single readings can be large; an effect the other way counts as inactive or inconclusive. Unless noted, % is scaled to controls: 0 for no effect and ±100 for the full control effect.
SMILES,DT40 TDP1 CPT,TDP1 cell noCPT,HT1080 IDH1KD tx,HT1080-NT tox,IL1B secr inh
Cc1cc(C)c2nc(N3CCC(C(=O)N4CCN(c5ncccn5)CC4)CC3)sc2c1,16µM*,?,1%[9.24 µM],-20%,-78*
CCc1ccc2[nH]c(=O)c(CN(CCN(CC)CC)C(=O)NC3CCCCC3)cc2c1,15µM*,26µM*,?,16µM*,-56*
Cc1nn(CC(=O)NCCN2CCOCC2)c(=O)c2cc3sccc3n12,11%,-4%,0%,6%,-5
Cn1nc(CC(=O)NCc2cccc3ccccc23)c2ccccc2c1=O,7.3µM*,9.2µM*,?,-10%,27
CN(C)C(CNS(=O)(=O)c1ccc2ccccc2c1)c1ccccc1 (stereo unspecified),?,?,-5%,-1%,-19
CCOc1ccccc1CNC(=O)c1cnc2sc(N3CCCC3)nn2c1=O,15µM*,16µM*,.,.,.
CN1C(=O)[C@H]2[C@@H](c3ccc(C(F)(F)F)cc3)N[C@]3(CCCN(Cc4ccco4)C3=O)[C@H]2C1=O,?,?,15%,3%,2
COC(=O)C[C@H]1CC[C@H](NS(=O)(=O)c2cn(C)cn2)[C@@H](CO)O1,-4%,16%,16%,1%,2
CN(C(=O)COC(=O)c1ccccc1SCC(=O)NC1CCCCCCC1)C1CCS(=O)(=O)C1 (stereo unspecified),-20%,?,8%,9%,8
COc1ccccc1NC(=O)c1ccc2c(O)c(S(=O)(=O)c3ccccc3)c(=O)[nH]c2c1,-5%,13%,22%,10%,4
O=C(c1ccccc1F)N1CCN(c2cnn(-c3cccc(Cl)c3)c(=O)c2Cl)CC1,?,21µM*,-14%,-25%,-28
COc1cccc(C(O)c2nc(-c3cccc4cccnc34)cs2)c1 (stereo unspecified),?,-19%,0%,-1%,-2
COc1ccc2cc3cc(C(=O)N4CCN(c5ccccn5)CC4)oc3nc2c1,?,18µM*,2%,10%,6
O=C(O)c1ccc(NC(=O)c2cc(S(=O)(=O)N3CCCCC3)c(Cl)cc2Cl)cc1,-4%,-5%,.,.,.
CC[n+]1c(C)sc2c3ccsc3ccc21,23µM*,16µM*,9%,6%,51
CC(C)C(c1nnnn1Cc1ccccc1)N(Cc1ccco1)Cc1cccs1 (stereo unspecified),?,21µM*,-30%,-13%,-10
Cc1ccc(Cl)cc1N1CCN(CCCNC(=O)C2COc3ccccc3C2)CC1 (stereo unspecified),3.3µM*,3.7µM*,.,.,.
COc1ccc(CCN2CC(C(=O)Nc3nccs3)CC2=O)cc1OC (stereo unspecified),-14%,-11%,3%,5%,10
O=[N+]([O-])c1ccc(N2CCN(c3nc(-c4ccc(Cl)cc4)cs3)CC2)cc1,?,12µM*,1%,4%,-3
COc1ccc(C)c2sc(N3CCN(C(=O)c4cccc(F)c4)CC3)nc12,-18%,-25%,.,.,.
Cn1ccnc1C(=O)c1cc(SCC(=O)NCc2ccccc2)nc2ccccc12,6.5µM*,5.2µM*,?,10µM*,65
CCOC(=O)N1CCC(C(=O)NNC(=O)c2ccc(Cl)cc2Cl)CC1,-3%,28%,15%,18%,-16
CC12CCC(C(N)C1=O)C2(C)C (stereo unspecified),6%,-5%,-1%,3%,3
CC(C)(C)C(=O)NC(=S)Nc1ccc(Cc2ccncc2)cc1,?,?,-27%,-22%,-65*
COc1ccc(-c2nnc(SCC(=O)c3cc(C)n(Cc4cccs4)c3C)o2)cc1,-10%,-19%,-3%,-3%,-3
COC(=O)CN1C(=O)C(O)(CC(=O)c2cccc(Br)c2)c2ccccc21 (stereo unspecified),29µM*,?,-4%,-22%,12
CC(C)Cn1c(-c2ccc(S(=O)(=O)N3CCCC3)cc2)csc1=Nc1ccccc1,5.8µM*,3.3µM*,.,.,.
COc1ccc(/C=C(\NC(=O)c2ccccc2)C(=O)NCc2ccco2)cc1OC,-29%,-17%,18%,27%,-11
